Screening results deposited in PubChem by several laboratories.
Rows were chosen to be rich in hits. Some 2% of all compounds tested hit in one or more screens of this group.
ADAM10 inh: ADAM10 inhibition, QFRET primary screen; recombinant ADAM10, EDANS/DABCYL FRET peptide cleavage, 3 h; 0.62% of 370,000 active; AID 720582; inhibition, % at 7 µM; O14672;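 active means inhibition above a per-campaign cutoff equal to the mean of compounds falling between control-based bounds plus 3 SD, cut at about 20% in these data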;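 further: 0% = DMSO wells while the 100% control is not disclosed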
NPR1 activator: GC-A (human) enzyme activation. P16066. HEK293 GC-A cells, cGMP TR-FRET, EC30 ANP; 0% at EC30 ANP, 100% saturating ANP. activation, % at 10 µM. 0.14% of 370,000 active. AID 1671463; in the data active means activation above about 40%
FAS TE block: inhibitors of human fatty acid synthase thioesterase domain; recombinant FAS-TE, OMFH fluorogenic substrate, fluorescence endpoint; inhibition, % at 15 µM; 0.67% of 360,000 active;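 active means compounds whose normalised, plate-corrected inhibition of enzyme fluorescence in the single-dose primary screen is 50% or more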;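 further: 0% = DMSO with enzyme and 100% = substrate without enzyme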
NPR2 activator: GC-B (human) receptor activation. P20594. HEK293-GC-B cells, CNP EC30, cGMP TR-FRET; 0% at EC30 CNP, 100% saturating CNP. activation, % at 10 µM. 0.11% of 370,000 active;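 active means activation at 10 µM reaching about 35% in either raw or pattern-adjusted values, limit read from the data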
ADAM17 inh: inhibitors of human ADAM17; AID 720648; 0.83% of 370,000 active; recombinant ADAM17, EDANS/DABCYL FRET peptide cleavage; inhibition, % at 6.95 µM; P78536;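 active means inhibition above the mean of compounds lying between control limits plus 3 SD, set per campaign, cut at about 8.5% in these data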;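 further: 0% = DMSO-only wells as the low control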
ADAM10 confirm: human ADAM10 inhibition, confirmation; shares compounds with ADAM10 inh; ADAM10 QFRET peptide cleavage, EDANS fluorescence; inhibition, % at 6.95 µM; 1% of 2,100 active; AID 743208;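 active means inhibition above about 20% chosen separately for each screening run, limit read from the data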;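 further: 0% = DMSO wells and 100% = marimastat wells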
ADAM17 counter: inhibits human ADAM17 in ADAM10 exosite counter-screen; ADAM17 QFRET peptide cleavage, EDANS fluorescence; AID 743214; shares compounds with ADAM10 inh; 0.5% of 2,100 active; inhibition, % at 6.95 µM;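 active means mean triplicate inhibition above the solvent-only control wells' mean plus 3 SD, cut at about 12% in these data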;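 further: 0% = DMSO wells and 100% = marimastat wells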
ADAM10 counter: ADAM10 inhibition, counter-screen for ADAM17 exosite hits. inhibition, % at 6.95 µM. recombinant ADAM10, EDANS/DABCYL FRET peptide cleavage, 3 h. shares compounds with ADAM17 inh. AID 743256. 47% of 2,900 active;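 active means mean inhibition over the triplicate runs exceeds the activity threshold set in the earlier primary screen, cut at about 20% in these data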;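 further: 0% = DMSO wells and 100% = marimastat wells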
ADAM17 confirm: human ADAM17 inhibition, confirmation. 65% of 2,900 active. inhibition, % at 6.95 µM. recombinant ADAM17, EDANS/DABCYL QFRET peptide cleavage. AID 743257. shares compounds with ADAM17 inh;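 active means mean inhibition across replicates above the hit cutoff set in the primary screen, cut at about 8.5% in these data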;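 further: 0% = DMSO wells and 100% = marimastat wells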
Numbers without * were called inactive; x = no result given.

SMILES	ADAM10 inh	NPR1 activator	FAS TE block	NPR2 activator	ADAM17 inh	ADAM10 confirm	ADAM17 counter	ADAM10 counter	ADAM17 confirm
COc1ccc(S(=O)(=O)Nc2cc3c4c(oc3c3ccccc23)CC(C)(C)CC4=O)cc1	26*	9	34	0	9.1*	11	2	21*	11*
CCOC(=O)[C@H]1[C@H]2COc3ccc(OC)cc3[C@@H]2N2C(=O)c3ccc(Cl)cc3NC(=O)[C@@]12C	-2	2	2	-1	-2	x	x	x	x
Cc1cc(O)c(-c2n[nH]c3c2C(c2cccc(O)c2)N(Cc2cccnc2)C3=O)cc1Cl (centres undefined)	22*	-18	-77	-7	9.6*	5	1	10	8
CC(C)(C)OC(=O)NCCCC[C@H](NC(=O)c1nc[nH]c1C(=O)NCc1ccc(CNC(=O)OC(C)(C)C)cc1)C(=O)OC(C)(C)C	20*	-3	12	11	13*	9	3	29*	15*
O=C(O)c1ccc(NC(=O)c2cccc(N3C(=O)C4C5CCC(C5)C4C3=O)c2)cc1 (centres undefined)	7	3	-10	0	0	x	x	x	x
CCOc1ccccc1OCCCC(=O)N1CCN(S(=O)(=O)c2ccc(Cl)cc2)CC1	-7	-4	17	-10	-3	x	x	x	x
COC(=O)[C@]12C[C@H](CC(=O)NCc3ccccc3)C(=O)N(Cc3ccco3)C1=C[C@H](C(C)C)O[C@@H]2C1CC1	1	-5	x	-6	2	x	x	x	x
CCC(NC(=O)c1ccc2c(ccn2Cc2cccc(-c3ccccc3C(=O)O)c2)c1)c1ccccc1 (centres undefined)	-8	0	x	6	-9	x	x	x	x
Cc1ccc(-n2c(Cc3cccs3)nnc2SCC(=O)Nc2ccc(OCc3ccccc3)cc2)cc1	21*	-4	x	4	12*	11	3	22*	15*
N#Cc1cc2ccccc2nc1SCC(=O)Nc1ccc(S(=O)(=O)N2CCCC2)cc1	29*	-13	31	-2	12*	6	4	-6	2
COc1ccc(CN2C/C(=C/C3=CCCCC3)N(C(=O)OCc3ccccc3)C2=N)c(OC)c1	0	-1	x	1	5	x	x	x	x
COc1ccc(-c2nn(-c3ccccc3)cc2C(=O)N2CCN(S(=O)(=O)c3ccccc3C#N)CC2)cc1	1	-8	23	-5	-1	x	x	x	x
CCOC1=C2CN(S(=O)(=O)c3ccc(C)cc3)[C@H](c3ccccc3)C[C@@H]2N(S(=O)(=O)c2ccccc2)[C@H](c2ccccc2)C1	-4	1	29	0	-2	x	x	x	x
Cc1ccnc(NC(=O)c2cccc(OC(F)F)c2)n1	-13	0	-8	0	-2	x	x	x	x
CC1=C(C(=O)Nc2ccc([N+](=O)[O-])cc2)C(c2cccc(C(F)(F)F)c2)NC(=S)N1c1ccccc1 (centres undefined)	34*	-9	39	-3	18*	6	2	59*	32*
COC(=O)[C@]1(CC(C)C)NC=C(C(=O)c2ccccc2)[C@@H]1c1cccs1	-6	1	x	-5	-2	x	x	x	x
Cc1ccccc1S(=O)(=O)N1CCC(c2nc3ccccc3o2)CC1	-11	3	x	1	-2	x	x	x	x
CCN(c1ccccc1)S(=O)(=O)c1cc(C(=O)Nc2ccc(Br)cc2)ccc1F	24*	4	25	-11	12*	8	3	26*	13*
COc1cccc(-n2c(-c3ccc4[nH]c(C)c(C)c4c3)n[nH]c2=S)c1	29*	-15	0	-9	14*	6	3	-1	6
CCOc1ccc(/C=N/Nc2nc(N3CCCC3)nc(N3CCCC3)n2)cc1OC	-6	7	0	1	3	x	x	x	x
COC(=O)[C@H](CC(C)C)N(CCCc1cn(Cc2ccc(C)cc2)nn1)S(=O)(=O)c1ccccc1Br	23*	-4	x	10	13*	5	2	24*	16*
COc1ccc(-c2csc3ncnc(Oc4cccc5ccc(C)nc45)c23)cc1	21*	-9	24	-10	8.9*	6	2	14	8
CCCCC(=O)Nc1ncc(S(=O)(=O)c2ccc([N+](=O)[O-])cc2)s1	3	2	4	5	0	x	x	x	x
Cn1c(=O)c(=O)n(C)c2cc(S(=O)(=O)N3CCN(Cc4ccc5c(c4)OCO5)CC3)ccc21	-9	2	x	0	-1	x	x	x	x
O=C1CC(=C(c2ccccc2)c2ccccc2)C(=O)N1CCCCN1CCN(c2cccc(Cl)c2)CC1	32*	-13	18	1	12*	5	1	4	8
SMILES	ADAM10 inh	NPR1 activator	FAS TE block	NPR2 activator	ADAM17 inh	ADAM10 confirm	ADAM17 counter	ADAM10 counter	ADAM17 confirm
Cc1ccc(NC(=O)COC(=O)CC2CC3CCC2C3)cc1S(=O)(=O)N1CCOCC1 (centres undefined)	23*	4	22	-2	12*	1	0	11	8
O=C1N[C@@H](Cc2c[nH]c3ccccc23)COC(=O)[C@@H](Cc2ccc(F)cc2)C/C=C\C[C@H]1CC(=O)N(CCO)Cc1ccccc1	24*	1	29	0	9.7*	4	2	30*	15*
O=C(NC1CCCC1)N1CCC(c2nc3ccc(Cl)cc3[nH]2)CC1	3	-9	x	-8	0	x	x	x	x
CC(=O)Nc1ccc(NC(=O)C(C)OC(=O)C2(c3ccc(Cl)cc3)CCCC2)cc1 (centres undefined)	10	-17	6	2	-7	x	x	x	x
Cc1ccc(NS(=O)(=O)c2ccc(C)c(NC(=O)c3ccc(S(=O)(=O)N4CCCCCC4)cc3)c2)c(C)c1	23*	-3	26	1	8.8*	10	3	46*	24*
COC(=O)[C@H](CC(C)C)N(CCc1cn(Cc2ccc(C)cc2)nn1)S(=O)(=O)c1ccccc1Br	12	3	x	3	6	x	x	x	x
COc1ccc(CNC(=O)CN(Cc2ccc(Cl)cc2)S(=O)(=O)c2ccccc2)cc1	24*	-6	22	-1	18*	1	0	19	14*
Cc1ccc(NC(=O)c2nc[nH]c2C(=O)N[C@@H](C)C(=O)OC(C)(C)C)cc1	27*	-3	6	-2	14*	2	1	28*	12*
O=C(NCCc1ccccc1)C(c1cccs1)N(C(=O)c1csnn1)C1CC1 (centres undefined)	-4	-6	-4	-2	1	x	x	x	x
